Test results taken from PubChem BioAssay (NCATS).
Records with an inconclusive call do not appear. Where a call stands in place of a potency, no number is given. Calls of active or inactive are those of the source. Calls follow the shape of the dose curve; as a rule, active = well fitted curve in the direction sought with a large enough effect; inconclusive = small, poorly fitted or top-dose-only effect, or another doubt; inactive = no such curve, though single readings can be large; an effect the other way counts as inactive or inconclusive. Starred links: 1 amine or outer side, 2 acyl side, 3 side chain; linkers in the order of their positions; H or OH if unused. Positions of bridges follow the written chain, without caps; N, C: chain ends. Non-standard residues stand in square brackets, D forms with d. Residues, ends and D or L forms follow the SMILES beside them. Chains are numbered I, II in the order given. Actinocin(9to1) = Cc1c2oc3c(C)ccc(C(=O)[*:1])c3nc-2c(C(=O)[*:2])c(N)c1=O; NMeV = CN[CH](C(=O)O)C(C)C; Sar = CNCC(=O)O

Assays:
[1] = test system: Zika virus NS2B-NS3 protease; assay: Primary screen GU AMC qHTS for Zika virus inhibitors (AID 1347154); also: nearly all actives have a fitted effect of over 70% in size; also: potency is read from the fitted curve at half-maximal effect
Procedure, shortened: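 Fluorogenic AMC-substrate cleavage by noncovalent NS2B-NS3 protease complex (25 nM, pH 8.0 Tris buffer with Tween 20) followed for 15 minutes at room temperature (~20% conversion). Percent inhibition from ex340/em450 signal change, fitted by 4-parameter Hill equation.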

[2] = test system: Zika virus NS2B-NS3 protease (unlinked complex); assay: Primary screen GU Rhodamine qHTS for Zika virus inhibitors: Unlinked NS2B-NS3 protease assay (AID 1347159); also: nearly all actives have a fitted effect of over 60% in size; also: potency is read from the fitted curve at half-maximal effect
Procedure, shortened: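 Buffer 10 mM Tris-HCl pH 8.0, 0.01% Tween 20. Unlinked protease 25 nM; compound preincubation 15 min, RT, protected from light. Substrate Rhod110, 1.5 microM; ~15% conversion in 15 min.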

[3] = test system: Zika virus NS2B-NS3 protease (linked construct); assay: Primary screen NINDS Rhodamine qHTS for Zika virus inhibitors (AID 1347160); also: nearly all actives have a fitted effect of over 55% in size; also: potency is read from the fitted curve at half-maximal effect
Procedure, shortened: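 Aprotinin served as in-plate control. Conditions: 25 nM linked NS2B-NS3, pH 8.0 Tris buffer, titrated compounds, 15 min preincubation and 15 min reaction with 1.5 microM Rhod110 substrate at room temperature.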

[4] = Confirmatory screen GU Rhodamine qHTS for Zika virus inhibitors qHTS (AID 1347157); details: purified enzyme assay, Rhodamine110 substrate fluorescence, 15 min; also: potency is read from the fitted curve at half-maximal effect; nearly all actives have a fitted effect of over 70% in size
Procedure, shortened: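 In dose–response format, inhibition of unlinked protease (25 nM) was measured with 1.5 microM bis-peptide Rhodamine110 substrate. Aprotinin served as the intraplate control.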

[5] = ZIKV-mCherry secondary qHTS for Zika virus inhibitors (AID 1347158); also: top concentration of the series differs between compounds
Procedure, shortened: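 Compounds were tested in Vero monkey kidney cells infected with recombinant mCherry-expressing Zika virus at MOI 1 for 48-72 h at 37 °C. Fixed cells were nuclear-stained and imaged, and infection rate was taken as the fraction of mCherry-positive cells.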

[6] = Confirmatory screen NINDS Rhodamine qHTS for Zika virus inhibitors (AID 1347161); also: nearly all actives have a fitted effect of over 60% in size; also: potency is read from the fitted curve at half-maximal effect
Procedure, shortened: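 Enzyme (25 nM, linked NS2B-NS3) was preincubated 15 min with compound in 10 mM Tris-HCl pH 8.0, 0.01% Tween 20. Rhodamine110 substrate (1.5 microM) was then added and fluorescence read at start and after 15 min.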

[7] = test system: Zika virus NS2B-NS3 protease (linked); assay: 384 well plate NINDS AMC confirmatory qHTS for Zika virus inhibitors (AID 1347163);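 also: linked protease at 5 30 or 60 nM final depending on run; fluorescence of AMC released from Ac-VKTGKR-AMC peptide cleaved by the protease; top concentration of the series differs between compounds; nearly all actives have a fitted effect of over 50% in size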
Procedure, shortened: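 Fluorescence at 355/460 nm was read after 25 minutes of cleavage of 30 microM Ac-VKTGKR-AMC at room temperature, in the dark. Before substrate addition, compounds (up to 1 mM final) sat ~15 minutes with 5, 30 or 60 nM linked protease. Signals were normalized to no-enzyme and no-inhibitor wells.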

[8] = test system: Zika virus NS2B-NS3 protease (linked construct); assay: 384 well plate NINDS Rhodamine confirmatory qHTS for Zika virus inhibitors (AID 1347164); also: potency is read from the fitted curve at half-maximal effect; nearly all actives have a fitted effect of over 65% in size
Procedure, shortened: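 Cleavage of Ac-LKRR-Rhodamine 110 (10 microM final) by linked protease (final 5, 30 or 60 nM) was followed as fluorescence at 485/538 nm after 25 min, room temperature, dark. Compounds preincubated ~15 min.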

[9] = Vero cells viability qHTS for Zika virus inhibitors (AID 1347167)
Procedure, shortened: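 Luminescent ATP readout (CellTiter Glo) after 30 min at 37 degrees C gives viability; cells in DMEM + 4% FBS were treated 24 to 48 hours with compound, following overnight attachment.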

[10] = molecular target: Lysine-specific demethylase 5B (Homo sapiens) (UniProt Q9UGL1); assay: Optimization screen for KDM5B Histone Demethylases FDH coupled qHTS against the LOPAC library (AID 1347166)
Procedure, shortened: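 KDM5BDeltaAP (200nM final) in 50mM HEPES pH 7.5, 0.01% Tween-20 was preincubated with compound for 10 min at room temperature. A substrate mix of 12.5uM H3K4Me3, 25uM a-ketoglutarate, ascorbate, Fe2+, NAD+ and formaldehyde dehydrogenase was then added. NADH fluorescence (340/450 nm) was read initially and after 30 min.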

Lysine-specific demethylase 5B (Homo sapiens), sequence (Q9UGL1 whole entry, looked up): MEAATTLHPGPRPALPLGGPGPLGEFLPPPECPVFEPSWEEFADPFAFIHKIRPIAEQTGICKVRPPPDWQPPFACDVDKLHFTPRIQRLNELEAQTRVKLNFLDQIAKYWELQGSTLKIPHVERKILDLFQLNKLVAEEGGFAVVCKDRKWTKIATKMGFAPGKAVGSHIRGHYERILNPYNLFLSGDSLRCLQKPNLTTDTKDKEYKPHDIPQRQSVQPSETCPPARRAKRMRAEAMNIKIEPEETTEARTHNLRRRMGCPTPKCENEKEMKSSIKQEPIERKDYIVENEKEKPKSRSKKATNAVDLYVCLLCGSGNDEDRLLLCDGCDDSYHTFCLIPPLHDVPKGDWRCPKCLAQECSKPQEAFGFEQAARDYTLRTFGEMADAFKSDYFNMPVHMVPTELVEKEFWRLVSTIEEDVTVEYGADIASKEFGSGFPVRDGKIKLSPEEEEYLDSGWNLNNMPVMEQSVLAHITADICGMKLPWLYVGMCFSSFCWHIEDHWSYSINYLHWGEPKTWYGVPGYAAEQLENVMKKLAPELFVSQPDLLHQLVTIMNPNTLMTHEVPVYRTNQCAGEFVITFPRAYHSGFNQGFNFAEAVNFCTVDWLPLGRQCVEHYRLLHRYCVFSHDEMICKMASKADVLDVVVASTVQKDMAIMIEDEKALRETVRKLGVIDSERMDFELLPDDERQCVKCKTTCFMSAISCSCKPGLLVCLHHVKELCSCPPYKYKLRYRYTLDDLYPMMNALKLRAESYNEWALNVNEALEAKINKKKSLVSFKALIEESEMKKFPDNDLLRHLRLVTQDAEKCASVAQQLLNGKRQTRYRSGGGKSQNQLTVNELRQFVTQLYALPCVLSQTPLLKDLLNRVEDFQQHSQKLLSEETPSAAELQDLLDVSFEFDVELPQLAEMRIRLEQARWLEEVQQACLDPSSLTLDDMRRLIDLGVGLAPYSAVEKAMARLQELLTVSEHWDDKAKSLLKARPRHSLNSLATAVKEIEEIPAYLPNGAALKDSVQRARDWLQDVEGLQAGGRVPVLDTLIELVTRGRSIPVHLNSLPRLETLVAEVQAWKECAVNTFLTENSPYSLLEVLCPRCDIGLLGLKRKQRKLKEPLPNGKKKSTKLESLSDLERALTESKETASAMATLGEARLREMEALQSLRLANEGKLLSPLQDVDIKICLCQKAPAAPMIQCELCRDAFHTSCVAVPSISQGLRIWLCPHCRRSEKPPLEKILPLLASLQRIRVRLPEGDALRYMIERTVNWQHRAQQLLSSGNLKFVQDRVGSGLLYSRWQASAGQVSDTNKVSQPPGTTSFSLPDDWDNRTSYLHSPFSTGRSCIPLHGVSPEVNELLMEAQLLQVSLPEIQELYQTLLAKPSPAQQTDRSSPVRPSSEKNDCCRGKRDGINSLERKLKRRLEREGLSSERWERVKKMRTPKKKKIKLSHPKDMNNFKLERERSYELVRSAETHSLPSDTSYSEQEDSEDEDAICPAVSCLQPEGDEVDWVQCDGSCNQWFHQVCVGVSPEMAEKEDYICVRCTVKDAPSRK

c1cncc(CN2CCC(n3ncc4c(N5CCOCC5)nc(-c5ccc6[nH]ccc6c5)nc43)CC2)c1
Potency [1]: inactive | Potency [2]: inactive | Potency [3]: inactive

C=CC(=O)Nc1ccc2ncnc(Nc3ccc(OCc4cccc(F)c4)c(Cl)c3)c2c1
Potency [1]: inactive | Potency [2]: 44.7 µM (active)

Cc1ccc([N+](=O)[O-])cc1S(=O)(=O)N(C)N=Cc1cnc2ccc(Br)cn12
Potency [1]: inactive

Cc1c2oc3c(C)ccc(C(=O)NC4C(=O)NC(C(C)C)C(=O)N5CCCC5C(=O)N(C)CC(=O)N(C)C(C(C)C)C(=O)OC4C)c3nc-2c(C(=O)NC2C(=O)NC(C(C)C)C(=O)N3CCCC3C(=O)N(C)CC(=O)N(C)C(C(C)C)C(=O)OC2C)c(N)c1=O (centres undefined) (I: TVP[Sar][NMeV] / II: TVP[Sar][NMeV]; ester I:1-I:C, II:1-II:C; linker I:N-II:N via Actinocin(9to1); configuration not given here)
Potency [1]: inactive

O=c1c(O)c(-c2ccc(O)c(O)c2)oc2cc(O)ccc12
Potency [1]: 17.1 µM (active) | Potency [4]: 44.7 µM (active) | Potency [5]: inactive | Potency [3]: 22 µM (active) | Potency [6]: 44.7 µM (active) | Potency [7]: inactive | Potency [8]: 316 µM (active)

CO[C@@H]1[C@@H](O)[C@H](O)[C@@H](n2c3c(Cl)cccc3c3c4c(c5c6cccc(Cl)c6[nH]c5c32)C(=O)NC4=O)O[C@@H]1CO
Potency [1]: inactive

COC(=O)[C@@H]1CC2=CC(=O)CC[C@]2(C)[C@@]23O[C@@H]2C[C@@]2(C)[C@H](CC[C@@]24CCC(=O)O4)[C@@H]13
Potency [1]: inactive

CCCCCCCCCCCCCCCC(=O)OC[C@@H](NC(=O)C(Cl)Cl)[C@H](O)c1ccc([N+](=O)[O-])cc1
Potency [1]: inactive

Nc1nc(=O)n([C@H]2C[C@H](O)[C@@H](CO)O2)cc1F
Potency [1]: inactive

O=C(Nc1ccc(Oc2ccnc3[nH]ccc23)c(F)c1)c1cccn(-c2ccc(F)cc2)c1=O
Potency [1]: inactive | Potency [2]: inactive | Potency [3]: inactive

c1cc(N[C@@H]2CCNC2)nc(-c2cnc3ccc(-c4cn[nH]c4)cn23)c1
Potency [1]: 19.2 µM (active) | Potency [3]: inactive | Potency [6]: inactive | outcome [9]: inactive

CC(C)C[C@H](NC(=O)[C@@H](NC(=O)c1cccc(-c2ccccc2)n1)[C@@H](C)O)B(O)O
Potency [1]: inactive | Potency [2]: inactive | Potency [3]: inactive

CCc1ccc(C(=O)Nc2cc(CN3CCN(C)CC3)cc(C(F)(F)F)c2)cc1C#Cc1cnc2ccnn2c1
Potency [1]: inactive | Potency [2]: inactive | Potency [3]: inactive

N[C@H]1CN(c2c(F)cc3c(=O)c(C(=O)O)cn(C4C[C@@H]4F)c3c2Cl)CC12CC2 (some centres undefined)
Potency [1]: inactive | Potency [2]: inactive | Potency [3]: inactive

CN1CCc2c(c3ccccc3n2Cc2ccc(C(=O)NO)cc2)C1
Potency [1]: inactive | Potency [2]: inactive | Potency [3]: inactive

CCc1nc(-c2cccc(C)c2)c(-c2ccnc(NC(=O)c3ccccc3)c2)s1
Potency [2]: inactive | Potency [3]: inactive

Cc1cnc(Nc2ccc(CN3CCOCC3)cc2)nc1Nc1cccc(S(=O)(=O)NC(C)(C)C)c1
Potency [1]: inactive | Potency [2]: inactive | Potency [3]: inactive

C[C@H]1[C@@H](OC(=O)CCC(=O)O)O[C@@H]2O[C@@]3(C)CC[C@@H]4[C@H](C)CC[C@@H]1[C@@]24OO3
Potency [1]: inactive | Potency [2]: inactive | Potency [3]: inactive

C[C@@H](NCc1cc2ccccc2[nH]1)c1cccc2ccccc12
Potency [6]: inactive

Cc1coc2c1C(=O)C(=O)c1c-2ccc2c(C)cccc12
Potency [2]: 35.5 µM (active) | Potency [3]: 25.1 µM (active)

C=C(C)[C@@H]1CC[C@]2(C(=O)O)CC[C@]3(C)[C@H](CC[C@@H]4[C@@]5(C)CC[C@H](O)C(C)(C)[C@@H]5CC[C@]43C)[C@@H]12
Potency [1]: inactive | Potency [3]: 6.21 µM (active)

COc1ccc2cc([S+]([O-])Cc3ncc(C)c(OC)c3C)nc2c1
Potency [1]: inactive | outcome [10]: inactive

C[C@H](O)[C@@H]1C(=O)N2C(C(=O)O)=C(S[C@@H]3CN[C@H](CNS(N)(=O)=O)C3)[C@@H](C)[C@@H]12
Potency [1]: inactive | Potency [2]: inactive | Potency [3]: inactive

Cn1cnc2c(F)c(Nc3ccc(Br)cc3F)c(C(=O)NOCCO)cc21
Potency [1]: inactive | Potency [2]: inactive | Potency [3]: inactive

Nc1ccc(C(=O)Nc2cccc(-c3nc(N4CCOCC4)c4oc5ncccc5c4n3)c2)cn1
Potency [1]: inactive | Potency [3]: inactive

C[N+]1(C)[C@@H]2C[C@@H](OC(=O)C(O)(c3cccs3)c3cccs3)C[C@H]1[C@@H]1O[C@@H]12
Potency [1]: inactive | Potency [2]: inactive | Potency [3]: inactive

Nc1ccn(C2CO[C@H](CO)O2)c(=O)n1 (some centres undefined)
Potency [1]: inactive | Potency [2]: inactive | Potency [3]: inactive

CNC(=O)c1cccc(-c2ccc3c(N4CCOC[C@H]4C)nc(N4CCOC[C@H]4C)nc3n2)c1
Potency [1]: 24.1 µM (active) | Potency [6]: inactive | outcome [9]: inactive
